About 2,000 (36%) of roughly 5,500 compounds were called active. Roughly 18% stayed inconclusive and do not appear here. Cut-off read from the data, not from the text of the source: active = normalized growth mostly below about 0.91 (no sharp cut-off); inconclusive = no clear call, values can overlap the other calls; inactive = mostly above about 0.92. The list shows a part of the results.
Experiment: chemical genetic growth profiling, strain panel (AID 1159580);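 note: tested at 20 µM; growth read once vehicle control cultures reached saturation at 30 °C; 1 = growth at the plate median or of vehicle wells; lower values mean less growth of the strain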
Settings: S. cerevisiae deletion strains, growth OD

Measured: normalized growth

CC1=NN(c2ccccc2)C(=O)C1
inactive: locus YAL021C, strain ccr4, stronger effect = lower value 0.982 | locus YAL026C, strain drs2, stronger effect = lower value 0.959 | locus YAL030W, strain snc1, stronger effect = lower value 0.998 | locus YBL061C, strain skt5, stronger effect = lower value 0.987 | locus YBR009C, strain hhf1, stronger effect = lower value 0.936 | locus YBR021W, strain FUR4, stronger effect = lower value 0.993 | locus YBR023C, strain chs3, stronger effect = lower value 0.983 | locus YBR171W, strain sec66, stronger effect = lower value 0.994 | locus YBR229C, strain ROT2, stronger effect = lower value 0.978 | locus YBR231C, strain swc5, stronger effect = lower value 0.979 | locus YBR279W, strain paf1, stronger effect = lower value 0.979 | locus YCL011C, strain gbp2, stronger effect = lower value 0.98 | locus YCL016C, strain dcc1, stronger effect = lower value 0.965 | locus YCL029C, strain bik1, stronger effect = lower value 0.982 | locus YCL061C, strain MRC1, stronger effect = lower value 0.985 | locus YCL069W, strain vba3, stronger effect = lower value 0.986 | locus YCR088W, strain abp1, stronger effect = lower value 0.993 | locus YDL005C, strain med2, stronger effect = lower value 0.975 | locus YDL035C, strain GPR1, stronger effect = lower value 0.955 | locus YDL040C, strain nat1, stronger effect = lower value 0.978 | locus YDL074C, strain BRE1, stronger effect = lower value 0.912 | locus YDL101C, strain DUN1, stronger effect = lower value 0.957 | locus YDL134C, strain PPH21, stronger effect = lower value 0.971 | locus YDL185W, strain tfp1, stronger effect = lower value 0.976 | locus YDL192W, strain arf1, stronger effect = lower value 0.918 | locus YDR001C, strain nth1, stronger effect = lower value 0.994 | locus YDR069C, strain doa4, stronger effect = lower value 0.969 | locus YDR101C, strain arx1, stronger effect = lower value 1.01 | locus YDR137W, strain rgp1, stronger effect = lower value 0.899 | locus YDR159W, strain sac3, stronger effect = lower value 0.957 | locus YDR162C, strain NBP2, stronger effect = lower value 0.925 | locus YDR195W, strain ref2 1 | locus YDR297W, strain sur2, stronger effect = lower value 0.983 | locus YDR334W, strain swr1, stronger effect = lower value 0.992 | locus YDR335W, strain msn5, stronger effect = lower value 0.99 | locus YDR388W, stronger effect = lower value 0.958 | locus YDR502C, strain sam2, stronger effect = lower value 0.934 | locus YEL003W, strain gim4, stronger effect = lower value 0.97 | locus YEL037C, strain rad23, stronger effect = lower value 0.994 | locus YEL061C, strain CIN8 (second series), stronger effect = lower value 0.988 | locus YEL061C, strain CIN8, stronger effect = lower value 0.992 | locus YER015W, strain faa2, stronger effect = lower value 0.987 | locus YER016W, strain bim1, stronger effect = lower value 0.99 | locus YER110C, stronger effect = lower value 0.98 | locus YER111C, strain swi4, stronger effect = lower value 0.989 | locus YER155C, strain BEM2 (second series), stronger effect = lower value 0.917 | locus YER155C, strain BEM2, stronger effect = lower value 0.991 | locus YER167W, strain BCK2, stronger effect = lower value 0.952 | locus YFR010W, strain ubp6, stronger effect = lower value 0.983 | locus YGL078C, strain dbp3, stronger effect = lower value 0.98 | locus YGL086W, strain mad1, stronger effect = lower value 0.955 | locus YGL167C, strain pmr1, stronger effect = lower value 0.982 | locus YGL173C, strain kem1, stronger effect = lower value 0.974 | locus YGL227W, strain vid30, stronger effect = lower value 0.995 | locus YGL240W, strain doc1, stronger effect = lower value 0.952 | locus YGL248W, strain PDE1, stronger effect = lower value 0.963 | locus YGL253W, strain hxk2, stronger effect = lower value 0.976 | locus YGR135W, strain pre9, stronger effect = lower value 0.914 | locus YGR252W, strain gcn5, stronger effect = lower value 0.867 | locus YHR013C, strain ard1, stronger effect = lower value 0.881 | locus YHR027C, strain rpn1, stronger effect = lower value 0.985 | locus YHR030C, strain SLT2, stronger effect = lower value 0.987 | locus YHR079C, strain IRE1 (second series), stronger effect = lower value 0.981 | locus YHR094C, strain hxt1, stronger effect = lower value 0.982 | locus YHR129C, strain ARP1, stronger effect = lower value 0.972 | locus YHR142W, strain chs7, stronger effect = lower value 0.972 | locus YHR200W, strain rpn10, stronger effect = lower value 0.975 | locus YIL066C, strain RNR3, stronger effect = lower value 0.929 | locus YIL073C, strain SPO22, stronger effect = lower value 0.898 | locus YIR030C, strain dcg1, stronger effect = lower value 0.978 | locus YJL092W, strain hpr5, stronger effect = lower value 0.985 | locus YJL095W, strain BCK1 (second series), stronger effect = lower value 0.983 | locus YJL095W, strain BCK1, stronger effect = lower value 0.935 | locus YJL115W, strain asf1, stronger effect = lower value 0.983 | locus YJL129C, strain trk1, stronger effect = lower value 0.985 | locus YJL134W, strain LCB3, stronger effect = lower value 0.981 | locus YJL154C, strain vps35, stronger effect = lower value 0.997 | locus YJL164C, strain tpk1, stronger effect = lower value 0.973 | locus YJL166W, strain qcr8, stronger effect = lower value 0.949 | locus YJL168C, strain set2, stronger effect = lower value 0.993 | locus YJL187C, strain SWE1 (second series), stronger effect = lower value 0.986 | locus YJL187C, strain SWE1, stronger effect = lower value 0.983 | locus YJR043C, strain POL32, stronger effect = lower value 0.998
active: locus YDR318W, strain mcm21, stronger effect = lower value 0.904 | locus YDR392W, strain spt3, stronger effect = lower value 0.609 | locus YIL125W, strain kgd1, stronger effect = lower value 0.93

— PubChem BioAssay AID1159580 (chemical genetic matrix, 2015)
